Measurements as given in PubChem BioAssay (NCATS).
Inconclusive results are not listed. Entries that show only a call come without a potency. The source made the active and inactive calls. Calls come from the whole dose curve; as a rule, active = well fitted curve in the direction sought with a large enough effect; inconclusive = small, poorly fitted or top-dose-only effect, or another doubt; inactive = no such curve, though single readings can be large; an effect the other way counts as inactive or inconclusive.

biological target: D(1A) dopamine receptor (Homo sapiens) (UniProt P21728); assay: HTS Assay for Allosteric Agonists of the Human D1 Dopamine Receptor: Primary Screen for Potentiators (AID 488982); settings: HEK293 T-REx D1 inducible cells, calcium flux, kinetic fluorescence; series mostly up to 8.37 µM
Sequence (P21728 whole entry, looked up): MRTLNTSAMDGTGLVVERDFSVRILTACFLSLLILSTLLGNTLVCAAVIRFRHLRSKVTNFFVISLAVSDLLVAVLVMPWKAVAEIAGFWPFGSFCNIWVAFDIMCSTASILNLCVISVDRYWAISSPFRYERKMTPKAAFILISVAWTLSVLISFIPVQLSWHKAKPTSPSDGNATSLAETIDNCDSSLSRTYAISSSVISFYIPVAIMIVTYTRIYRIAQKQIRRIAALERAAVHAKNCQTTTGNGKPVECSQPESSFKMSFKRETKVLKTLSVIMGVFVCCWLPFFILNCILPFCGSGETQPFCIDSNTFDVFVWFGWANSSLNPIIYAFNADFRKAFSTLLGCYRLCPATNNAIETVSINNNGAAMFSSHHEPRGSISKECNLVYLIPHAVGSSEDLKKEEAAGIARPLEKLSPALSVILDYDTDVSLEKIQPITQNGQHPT
Summary of the method: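 Calcium flux in an inducible, force-coupled HEK293 Trex D1 line (overnight at 30 C): agonist mode is the 180 s kinetic read after compound; potentiator mode is the following 180 s read after dopamine at EC20.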

| Structure (SMILES) | Potency |
| --- | --- |
| CCCn1c(C)c(C(=O)c2ccc3ccccc3c2)c2ccccc21 | inactive |
| C[C@]12Cc3cn4c(nc3C=C1CCC1C2CC[C@@]2(C)[C@H]1CC[C@@]2(O)C#N)nc1ccccc14 (stereo not given in full) | inactive |
| NC(=O)c1ccc(OCC(O)CN2CC=C(c3ccc(F)cc3)CC2)cc1 (stereo not given) | inactive |
| O=[N+]([O-])c1cc(O)c(O)c([N+](=O)[O-])c1 | inactive |
| OC1CCCCC1N1CCC(c2ccccc2)CC1 (stereo not given) | inactive |
| COc1ccc(CNC(=O)/C=C/c2ccc3[nH]cc(CCN(C)C)c3c2)cc1 | inactive |
| NC(CCCCCP(=O)(O)O)C(=O)O (stereo not given) | inactive |
| c1ccc2c(c1)[I+]c1ccccc1-2 | inactive |
| Nc1ccc(CCN2CCN(c3cccc(C(F)(F)F)c3)CC2)cc1 | inactive |
| N[C@@H](CCl)C(=O)O | inactive |
| NC(Cc1ccc(N(CCCl)CCCl)cc1)C(=O)O (stereo not given) | inactive |
| C#CCN[C@H](C)Cc1ccccc1 | inactive |
| O=C1C=CC(=O)C=C1 | inactive |
| CC(=O)NBr | inactive |
| CCCn1c(=O)c2[nH]c(C3CCCC3)nc2n(CCCOC(=O)c2ccc(S(=O)(=O)F)cc2)c1=O | inactive |
| O=S1(=O)N(CCN2CC=C(c3c[nH]c4cc(F)ccc34)CC2)c2cccc3c2N1CCC3 | inactive |
| C=CCN1CC[C@]23c4c5ccc(O)c4O[C@H]2/C(=N/NC(=O)c2ccccc2)CC[C@@]3(O)[C@H]1C5 | inactive |
| O=[N+]([O-])c1ccc2nc(N3CCNCC3)ccc2c1 | inactive |
| COc1ccc2[nH]c3c(c2c1)CCNC3 | inactive |
| N[C@@H](Cn1oc(=O)[nH]c1=O)C(=O)O | inactive |
| CN1C2CCC1CC(OC(c1ccccc1)c1ccccc1N)C2 (stereo not given) | inactive |

biological target: D(1A) dopamine receptor (Homo sapiens) (UniProt P21728); assay: HTS Assay for Allosteric Agonists of the Human D1 Dopamine Receptor: Primary Screen for Antagonists (AID 488983); settings: D1 receptor cell assay, antagonist mode, qHTS titration; series mostly up to 41.8 µM;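 note: calcium flux response to an EC80 dopamine challenge measured with no-wash dye; nearly all actives have a fitted effect of over 65% in size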
Summary of the method: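 Calcium-flux read-out in inducible HEK293 T-REx cells expressing D1, dye-loaded 30–90 min at room temperature. Kinetic reads: 180 s after compound (agonist phase), then 180 s after an EC80 dopamine challenge.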

| Structure (SMILES) | Potency |
| --- | --- |
| CCCn1c(C)c(C(=O)c2ccc3ccccc3c2)c2ccccc21 | inactive |
| C[C@]12Cc3cn4c(nc3C=C1CCC1C2CC[C@@]2(C)[C@H]1CC[C@@]2(O)C#N)nc1ccccc14 (stereo not given in full) | inactive |
| CC1(C(=O)O)C2CCC(O2)C1(C)C(=O)O (stereo not given) | inactive |
| COc1ccc2c(c1)/C(=C/c1cnc[nH]1)C(=O)N2 | inactive |
| O=[N+]([O-])c1cc(O)c(O)c([N+](=O)[O-])c1 | inactive |
| OC1CCCCC1N1CCC(c2ccccc2)CC1 (stereo not given) | inactive |
| CC(N)[C@H](O)c1ccc(O)c(O)c1 (stereo not given in full) | inactive |
| OCc1cnc[nH]1 | inactive |
| NCCc1ccc(S(=O)(=O)F)cc1 | inactive |
| COc1ccc(CNC(=O)/C=C/c2ccc3[nH]cc(CCN(C)C)c3c2)cc1 | inactive |
| CCCCCCC(C)(C)c1ccc([C@@H]2C[C@H](O)CC[C@H]2CCCO)c(O)c1 | inactive |
| NC(CCCCCP(=O)(O)O)C(=O)O (stereo not given) | inactive |
| c1ccc2c(c1)[I+]c1ccccc1-2 | inactive |
| N[C@@H](CCl)C(=O)O | inactive |
| NC(Cc1ccc(N(CCCl)CCCl)cc1)C(=O)O (stereo not given) | inactive |
| Cc1o[nH]c(=O)c1CC(N)C(=O)O (stereo not given) | inactive |
| C#CCN[C@H](C)Cc1ccccc1 | inactive |

| Structure (SMILES) | Potency |
| --- | --- |
| O=C1C=CC(=O)C=C1 | inactive |
| NC(=O)COc1c(F)cc(SCCNS(=O)(=O)c2ccccc2)cc1F | inactive |
| NNC(N)=O | inactive |
| Cc1c2ccncc2c(C)c2c1[nH]c1ccccc12 | inactive |
| CC(=O)NBr | inactive |
| CN1CC[C@@]2(C)c3cc(O)ccc3N(C)C12 (stereo not given in full) | inactive |
| CCCN(CCC)C1Cc2cc(OC)c(OC)cc2C1 | inactive |
| CC(=O)c1c(O)c(C)c(O)c(Cc2c(O)c3c(c(C(=O)/C=C/c4ccccc4)c2O)OC(C)(C)C=C3)c1O | inactive |
| CCCn1c(=O)c2[nH]c(C3CCCC3)nc2n(CCCOC(=O)c2ccc(S(=O)(=O)F)cc2)c1=O | inactive |
| NC(N)=Nc1ccc2[nH]c3c(c2c1)C[C@@]1(O)[C@H]2Cc4ccc(O)c5c4[C@@]1(CCN2CC1CC1)[C@H]3O5 | inactive |
| CC(N)c1cccc(Cl)c1Cl (stereo not given) | inactive |
| C=CCN1CC[C@]23c4c5ccc(O)c4O[C@H]2/C(=N/NC(=O)c2ccccc2)CC[C@@]3(O)[C@H]1C5 | inactive |
| CCS(=O)(=O)Nc1cccc(C(=C2CCCCC2)c2cnc[nH]2)c1 | inactive |
| NCC(CP(=O)(O)O)c1ccc(Cl)cc1 (stereo not given) | inactive |
| COc1ccc2[nH]c3c(c2c1)CCNC3 | inactive |
| N[C@@H](Cn1oc(=O)[nH]c1=O)C(=O)O | inactive |
| CN1C2CCC1CC(OC(c1ccccc1)c1ccccc1N)C2 (stereo not given) | inactive |
